# From PubChem BioAssay (EPA / NIEHS)
# “And” between values parts separate entries of the source, which are not always exact repeats. Identical values can stand only once. Results filed as inconclusive are left out. The source made the active and inactive calls. Rule for the calls: active = hit-call score of the fitted dose curve at least 0.9, where 1 is the maximum; inconclusive = response in the unintended direction; inactive = score below 0.9.
# Key:
# [1] = molecular target: rat CYP2C13, Cyp2c13 (gene 171521) (UniProt P20814); test: NVS_ADME_rCYP2C13: NovaScreen (NVS) CYP450-related Enzyme Activity (ADME) Assay for rat CYP2C13 (AID 2283121)
# Outline: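 Recombinant rat CYP2C13 with fluorogenic substrate, 0.75 h cell-free incubation; primary screen in duplicate at 10 uM, actives followed in concentration series. Fluorescence loss relative to acetonitrile control indicates inhibition.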
# rat CYP3A1, gene 25642 = test: NVS_ADME_rCYP3A1: NovaScreen (NVS) CYP450-related Enzyme Activity (ADME) Assay for rat CYP3A1 (AID 2283126)
# Outline: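 Cell-free recombinant CYP assay with fluorescent substrate, read 0.5 h after dosing. Screened at 10 uM in duplicate, hits at up to 20 uM in concentration-response; loss of signal versus acetonitrile baseline.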
# [2] = molecular target: human Acetylcholinesterase (AChE), ACHE (gene 43) (UniProt P22303); test: NVS_ENZ_hAChE: NovaScreen (NVS) Enzymatic Assay for human Acetylcholinesterase (AChE) (AID 2283129)
# Outline: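 Cell-free colorimetric enzyme-activity assay; compounds read 0.33 hour after dosing, loss of signal vs DMSO baseline. Primary screen in duplicate at 25 uM single concentration, with active compounds retested in concentration series.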
# Caspase-1 (Homo sapiens) = Caspase-1 (Homo sapiens) (UniProt P29466); test: NVS_ENZ_hCASP1: NovaScreen (NVS) Enzymatic Assay for human Caspase 1 (CASP1) (AID 2283132)
# Outline: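 Cell-free enzymatic assay with E. coli-expressed recombinant protein; fluorescence intensity read 1 hour after dosing. Single-concentration duplicate screen at 25 uM, then concentration-response up to 50 uM; activity fitted relative to DMSO, loss of signal meaning inhibition.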
# [3] = molecular target: human Caspase 2 (CASP2), CASP2 (gene 835) (UniProt P42575); test: NVS_ENZ_hCASP2: NovaScreen (NVS) Enzymatic Assay for human Caspase 2 (CASP2) (AID 2283135)
# Outline: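 E. coli-expressed enzyme in a cell-free protease assay, fluorescence read 1 h after dosing. Compounds at 25 uM in duplicate, with concentration-response up to 50 uM for hits; loss of signal against DMSO baseline.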
# [4] = molecular target: human Acid Phosphatase 1 (ACP1), ACP1 (gene 52) (UniProt P24666); test: NVS_ENZ_hACP1: NovaScreen (NVS) Enzymatic Assay for human Acid Phosphatase 1 (ACP1) (AID 2283136)
# Outline: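 Recombinant enzyme expressed in Sf9 cells, tested cell-free; activity read by fluorescence with electrophoretic mobility shift separation of substrate and product, 1.5 h after dosing. Primary screen in duplicate at 25 uM, actives then run in concentration series; loss of signal versus DMSO.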
# [5] = molecular target: human Caspase 5 (CASP5), CASP5 (gene 838) (UniProt P51878); test: NVS_ENZ_hCASP5: NovaScreen (NVS) Enzymatic Assay for human Caspase 5 (CASP5) (AID 2283137)
# Outline: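 Recombinant E. coli-expressed human caspase 5 in a cell-free enzyme assay; fluorescence intensity read 2 hours after chemical dosing. Single-concentration duplicate screen at 25 uM, then concentration-response up to 50 uM for hits; DMSO negative control.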
# [6] = molecular target: human Beta-secretase (BACE), BACE1 (gene 23621) (UniProt P56817); test: NVS_ENZ_hBACE: NovaScreen (NVS) Enzymatic Assay for human Beta-secretase (BACE) (AID 2283140);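 note: hits are inhibitors that reduce fluorescent substrate signal versus DMSO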
# Outline: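 Cell-free fluorescence-intensity assay of recombinant BACE1 expressed in SF9 cells, read 1 hour after dosing. Loss of signal indicates reduced protease activity, fitted relative to DMSO negative control. Primary screen at 25 uM in duplicate; actives followed in concentration series.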
# [7] = molecular target: human AKT serine/threonine Kinase 2 (AKT2), AKT2 (gene 208) (UniProt P31751); test: NVS_ENZ_hAKT2: NovaScreen (NVS) Enzymatic Assay for human AKT serine/threonine Kinase 2 (AKT2) (AID 2283141)
# Outline: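 Cell-free fluorescence/electrophoretic mobility shift readout of recombinant human AKT2 activity, 1 h after chemical dosing. Duplicate primary screen at 25 uM, then singleton concentration-response up to 50 uM; loss of signal versus DMSO baseline.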
# [8] = molecular target: human Aurora Kinase A - serine/threonine-protein Kinase 6 (AurA), AURKA (gene 6790) (UniProt O14965); test: NVS_ENZ_hAurA: NovaScreen (NVS) Enzymatic Assay for human Aurora Kinase A - serine/threonine-protein Kinase 6 (AurA) (AID 2283142)
# Outline: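 Cell-free enzymatic assay with human Aurora A, 1 hour after dosing. Fluorescent substrate turnover detected after electrophoretic mobility shift separation of substrate and product. Screened at 25 uM, actives retested in concentration-response up to 50 uM.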
# [9] = molecular target: human Caspase 4 (CASP4), CASP4 (gene 837) (UniProt P49662); test: NVS_ENZ_hCASP4: NovaScreen (NVS) Enzymatic Assay for human Caspase 4 (CASP4) (AID 2283143)
# Outline: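 The cell-free assay used E. coli-expressed enzyme with a fluorogenic substrate, read 2 h after dosing. Signal loss was scored versus DMSO. Screening was in duplicate at 25 uM, then singleton concentration-response up to 50 uM.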
# [10] = molecular target: human Caspase 8 (CASP8), CASP8 (gene 841) (UniProt Q14790); test: NVS_ENZ_hCASP8: NovaScreen (NVS) Enzymatic Assay for human Caspase 8 (CASP8) (AID 2283146)
# Outline: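 E. coli-expressed enzyme was used in a cell-free fluorogenic substrate assay read 1 h after dosing. Loss of signal was scored relative to DMSO, and the primary screen was run in duplicate at 25 uM.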
# [11] = molecular target: human Casein Kinase 2- alpha 2 beta 2 (CK2a2b2), CSNK2A1 (gene 1457) (UniProt P68400); test: NVS_ENZ_hCK2a2b2: NovaScreen (NVS) Enzymatic Assay for human Casein Kinase 2- alpha 2 beta 2 (CK2a2b2) (AID 2283147)
# Outline: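 Cell-free recombinant CK2 α2β2 holoenzyme with a fluorescent peptide substrate; product separated by electrophoretic mobility shift and read 1 h after dosing. Single-point screen at 25 uM in duplicate; actives were followed with concentration-response up to 50 uM versus DMSO.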
# [12] = molecular target: human Casein Kinase 1-delta (CK1D), CSNK1D (gene 1453) (UniProt P48730); test: NVS_ENZ_hCK1D: NovaScreen (NVS) Enzymatic Assay for human Casein Kinase 1-delta (CK1D) (AID 2283148)
# Outline: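 Recombinant human CK1-delta, cell-free; fluorescent substrate with electrophoretic mobility-shift separation of product, read 1 h after dosing. Single 25 uM duplicate screen, then concentration-response up to 50 uM; loss of signal vs DMSO.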
# [13] = molecular target: rat CYP3A2, Cyp3a2 (gene 266682) (UniProt P05183); test: NVS_ADME_rCYP3A2: NovaScreen (NVS) CYP450-related Enzyme Activity (ADME) Assay for rat CYP3A2 (AID 2283128)
# Outline: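 Cell-free rat CYP3A2 enzyme assay with fluorescent substrate, read 0.5 h after dosing. Primary duplicate screen at 10 uM; actives run in concentration-response up to 20 uM, relative to acetonitrile baseline.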
# [14] = molecular target: human AKT serine/threonine Kinase 1 (AKT1), AKT1 (gene 207) (UniProt P31749); test: NVS_ENZ_hAKT1: NovaScreen (NVS) Enzymatic Assay for human AKT serine/threonine Kinase 1 (AKT1) (AID 2283138)
# Outline: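 Cell-free recombinant enzyme with substrate; activity read by fluorescence intensity after electrophoretic mobility shift separating substrate from product, 1 h after dosing. Single-concentration duplicates at 25 uM, then singleton concentration-response up to 50 uM; loss of signal versus DMSO.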
# rat CYP2C6, gene 293989 = test: NVS_ADME_rCYP2C6: NovaScreen (NVS) CYP450-related Enzyme Activity (ADME) Assay for rat CYP2C6 (AID 2283120)
# Outline: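 Cell-free recombinant rat CYP2C6 with fluorogenic substrate, read by fluorescence 1 h after dosing; acetonitrile as negative control. Primary screen at 10 uM in duplicate, actives then in concentration-response up to 20 uM.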
# Caspase-3 (Homo sapiens) = Caspase-3 (Homo sapiens) (UniProt P42574); test: NVS_ENZ_hCASP3: NovaScreen (NVS) Enzymatic Assay for human Caspase 3 (CASP3) (AID 2283139)
# Outline: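 Recombinant human caspase-3 from E. coli with a fluorogenic substrate, read by fluorescence 1 h after dosing. Primary screen in duplicate at 25 uM. Actives (for example ≥30% inhibition) rerun as concentration-response up to 50 uM.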
# CDK2 (gene 1017) = CDK2 (gene 1017) (UniProt P24941); test: NVS_ENZ_hCDK2: NovaScreen (NVS) Enzymatic Assay for human Cyclin-Cependent Kinase 2 (CDK2) (AID 2283144)
# Outline: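 Cell-free recombinant human CDK2 with fluorescent substrate, product separated by electrophoretic mobility shift; 1 hr read. Primary screen at 25 uM in duplicate, actives retested in concentration-response up to 50 uM; loss of signal versus DMSO.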
# Sequence of human Caspase 4 (CASP4), CASP4 (gene 837) (P49662 whole entry, looked up): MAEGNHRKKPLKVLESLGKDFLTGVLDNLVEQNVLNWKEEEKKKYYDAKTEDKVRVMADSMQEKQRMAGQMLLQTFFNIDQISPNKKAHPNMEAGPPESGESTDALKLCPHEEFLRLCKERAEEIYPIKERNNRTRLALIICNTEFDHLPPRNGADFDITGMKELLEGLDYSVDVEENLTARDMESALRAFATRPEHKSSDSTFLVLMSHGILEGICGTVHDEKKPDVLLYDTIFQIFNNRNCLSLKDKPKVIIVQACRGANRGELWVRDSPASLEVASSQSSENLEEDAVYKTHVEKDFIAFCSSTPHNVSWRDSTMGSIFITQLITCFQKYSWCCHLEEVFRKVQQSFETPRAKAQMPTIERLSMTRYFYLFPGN
# Sequence of rat CYP3A2, Cyp3a2 (gene 266682) (P05183 whole entry, looked up): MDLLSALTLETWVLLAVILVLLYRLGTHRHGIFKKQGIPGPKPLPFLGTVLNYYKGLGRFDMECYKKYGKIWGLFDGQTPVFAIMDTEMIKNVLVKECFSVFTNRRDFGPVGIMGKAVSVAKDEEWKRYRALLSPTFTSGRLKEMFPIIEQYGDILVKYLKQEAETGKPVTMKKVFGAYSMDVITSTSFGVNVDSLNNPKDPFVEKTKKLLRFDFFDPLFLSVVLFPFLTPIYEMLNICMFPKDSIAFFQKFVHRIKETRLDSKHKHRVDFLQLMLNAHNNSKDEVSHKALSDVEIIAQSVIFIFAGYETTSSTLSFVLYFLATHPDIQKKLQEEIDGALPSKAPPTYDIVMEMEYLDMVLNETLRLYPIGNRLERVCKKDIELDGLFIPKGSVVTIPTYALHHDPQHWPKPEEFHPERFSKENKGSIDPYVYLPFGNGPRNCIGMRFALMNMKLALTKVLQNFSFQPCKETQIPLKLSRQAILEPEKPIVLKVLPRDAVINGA
# Sequence of human Beta-secretase (BACE), BACE1 (gene 23621) (P56817 whole entry, looked up): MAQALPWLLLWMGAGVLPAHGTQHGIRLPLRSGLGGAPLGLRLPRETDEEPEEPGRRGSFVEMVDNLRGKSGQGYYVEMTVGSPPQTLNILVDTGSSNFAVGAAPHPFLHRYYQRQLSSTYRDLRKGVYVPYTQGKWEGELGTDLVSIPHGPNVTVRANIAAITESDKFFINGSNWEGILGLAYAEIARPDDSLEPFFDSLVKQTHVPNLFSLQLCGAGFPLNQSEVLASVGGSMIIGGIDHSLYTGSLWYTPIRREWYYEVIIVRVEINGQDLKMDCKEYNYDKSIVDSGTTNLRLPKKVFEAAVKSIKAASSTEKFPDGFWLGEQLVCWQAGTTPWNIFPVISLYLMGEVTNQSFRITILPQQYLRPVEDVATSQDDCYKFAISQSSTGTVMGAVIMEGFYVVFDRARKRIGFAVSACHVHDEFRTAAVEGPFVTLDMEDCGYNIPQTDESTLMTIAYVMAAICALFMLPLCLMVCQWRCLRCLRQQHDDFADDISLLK
# Sequence of human Caspase 5 (CASP5), CASP5 (gene 838) (P51878 whole entry, looked up): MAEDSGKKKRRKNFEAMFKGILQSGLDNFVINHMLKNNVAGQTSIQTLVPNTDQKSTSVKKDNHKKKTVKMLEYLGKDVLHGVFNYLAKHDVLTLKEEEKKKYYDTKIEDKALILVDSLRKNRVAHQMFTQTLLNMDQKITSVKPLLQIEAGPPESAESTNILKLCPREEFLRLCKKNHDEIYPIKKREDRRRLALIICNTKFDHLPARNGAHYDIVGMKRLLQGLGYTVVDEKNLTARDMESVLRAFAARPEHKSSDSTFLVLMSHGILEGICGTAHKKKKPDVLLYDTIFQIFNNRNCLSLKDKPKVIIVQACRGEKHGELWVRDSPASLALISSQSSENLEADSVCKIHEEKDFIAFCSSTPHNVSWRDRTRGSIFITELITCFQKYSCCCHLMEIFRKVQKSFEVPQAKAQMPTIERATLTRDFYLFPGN
# Sequence of human Acetylcholinesterase (AChE), ACHE (gene 43) (P22303 whole entry, looked up): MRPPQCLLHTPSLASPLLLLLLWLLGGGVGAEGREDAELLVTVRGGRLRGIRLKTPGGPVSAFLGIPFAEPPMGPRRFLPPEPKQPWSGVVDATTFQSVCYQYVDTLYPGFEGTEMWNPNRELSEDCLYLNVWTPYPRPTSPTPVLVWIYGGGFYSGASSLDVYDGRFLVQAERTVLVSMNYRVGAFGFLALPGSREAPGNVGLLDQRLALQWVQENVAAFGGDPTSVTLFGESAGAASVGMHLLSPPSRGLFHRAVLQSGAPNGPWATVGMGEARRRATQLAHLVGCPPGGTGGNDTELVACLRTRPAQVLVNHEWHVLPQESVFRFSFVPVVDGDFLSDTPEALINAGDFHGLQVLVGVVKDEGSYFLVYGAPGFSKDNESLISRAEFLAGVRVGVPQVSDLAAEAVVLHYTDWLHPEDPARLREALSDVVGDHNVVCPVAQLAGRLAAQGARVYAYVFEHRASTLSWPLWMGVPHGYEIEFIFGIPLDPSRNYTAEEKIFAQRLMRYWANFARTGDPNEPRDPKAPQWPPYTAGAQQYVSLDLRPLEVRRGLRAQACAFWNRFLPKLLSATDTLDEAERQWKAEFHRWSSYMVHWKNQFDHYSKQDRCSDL
# Sequence of human Caspase 8 (CASP8), CASP8 (gene 841) (Q14790 whole entry, looked up): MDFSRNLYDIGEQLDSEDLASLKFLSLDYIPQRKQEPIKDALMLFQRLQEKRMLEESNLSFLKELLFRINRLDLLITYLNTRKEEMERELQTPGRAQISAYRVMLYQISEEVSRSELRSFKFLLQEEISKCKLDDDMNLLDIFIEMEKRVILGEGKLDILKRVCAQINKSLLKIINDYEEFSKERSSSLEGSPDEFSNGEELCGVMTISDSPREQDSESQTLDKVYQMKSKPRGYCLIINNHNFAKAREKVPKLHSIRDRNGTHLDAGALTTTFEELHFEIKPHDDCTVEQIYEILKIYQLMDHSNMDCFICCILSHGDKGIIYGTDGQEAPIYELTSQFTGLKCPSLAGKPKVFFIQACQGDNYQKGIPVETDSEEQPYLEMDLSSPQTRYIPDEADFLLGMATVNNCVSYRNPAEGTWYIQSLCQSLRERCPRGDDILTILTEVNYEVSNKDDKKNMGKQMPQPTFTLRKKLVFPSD
# Sequence of Caspase-3 (Homo sapiens) (P42574 whole entry, looked up): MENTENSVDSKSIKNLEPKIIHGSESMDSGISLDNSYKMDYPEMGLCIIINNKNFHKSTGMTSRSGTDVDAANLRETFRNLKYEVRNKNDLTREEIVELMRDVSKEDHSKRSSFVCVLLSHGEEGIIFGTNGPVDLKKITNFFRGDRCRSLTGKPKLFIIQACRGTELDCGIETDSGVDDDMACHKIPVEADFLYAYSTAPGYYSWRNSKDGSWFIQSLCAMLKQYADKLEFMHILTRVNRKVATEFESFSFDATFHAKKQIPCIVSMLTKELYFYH
# Sequence of human AKT serine/threonine Kinase 1 (AKT1), AKT1 (gene 207) (P31749 whole entry, looked up): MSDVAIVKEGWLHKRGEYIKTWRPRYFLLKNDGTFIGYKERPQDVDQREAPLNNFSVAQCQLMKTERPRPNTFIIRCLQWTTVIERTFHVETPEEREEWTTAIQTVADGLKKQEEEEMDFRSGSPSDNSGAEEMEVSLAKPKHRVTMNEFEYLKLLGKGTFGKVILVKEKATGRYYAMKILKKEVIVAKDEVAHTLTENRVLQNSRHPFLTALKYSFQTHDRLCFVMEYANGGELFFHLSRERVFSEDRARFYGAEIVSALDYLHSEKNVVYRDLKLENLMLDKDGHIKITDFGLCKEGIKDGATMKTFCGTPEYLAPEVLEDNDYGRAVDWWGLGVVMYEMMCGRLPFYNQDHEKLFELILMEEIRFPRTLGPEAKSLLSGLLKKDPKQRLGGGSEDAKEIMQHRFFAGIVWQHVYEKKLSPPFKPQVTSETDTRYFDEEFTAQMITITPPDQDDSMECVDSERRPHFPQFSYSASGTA
# Sequence of human Aurora Kinase A - serine/threonine-protein Kinase 6 (AurA), AURKA (gene 6790) (O14965 whole entry, looked up): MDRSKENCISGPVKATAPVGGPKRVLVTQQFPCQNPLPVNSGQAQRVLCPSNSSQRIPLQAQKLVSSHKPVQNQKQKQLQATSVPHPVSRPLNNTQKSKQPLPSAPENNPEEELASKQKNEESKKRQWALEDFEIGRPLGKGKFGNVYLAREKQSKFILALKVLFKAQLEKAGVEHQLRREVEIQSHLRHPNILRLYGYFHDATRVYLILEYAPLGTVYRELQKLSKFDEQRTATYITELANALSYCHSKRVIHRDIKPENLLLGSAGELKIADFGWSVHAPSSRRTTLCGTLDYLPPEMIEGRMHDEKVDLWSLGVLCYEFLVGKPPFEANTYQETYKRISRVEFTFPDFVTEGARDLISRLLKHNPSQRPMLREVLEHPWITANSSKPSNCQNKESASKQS
# Sequence of human AKT serine/threonine Kinase 2 (AKT2), AKT2 (gene 208) (P31751 whole entry, looked up): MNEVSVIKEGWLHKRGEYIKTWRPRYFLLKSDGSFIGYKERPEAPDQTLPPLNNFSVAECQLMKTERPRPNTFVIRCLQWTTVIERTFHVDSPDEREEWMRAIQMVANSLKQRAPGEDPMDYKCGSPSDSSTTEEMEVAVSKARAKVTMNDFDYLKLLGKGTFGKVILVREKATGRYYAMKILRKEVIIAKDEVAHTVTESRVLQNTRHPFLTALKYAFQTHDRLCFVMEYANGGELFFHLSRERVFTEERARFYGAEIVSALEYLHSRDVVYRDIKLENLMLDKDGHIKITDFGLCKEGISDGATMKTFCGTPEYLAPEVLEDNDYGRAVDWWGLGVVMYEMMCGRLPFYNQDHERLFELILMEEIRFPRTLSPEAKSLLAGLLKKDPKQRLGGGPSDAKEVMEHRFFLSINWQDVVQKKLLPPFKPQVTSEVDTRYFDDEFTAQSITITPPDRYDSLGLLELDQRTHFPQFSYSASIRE
# Sequence of human Casein Kinase 2- alpha 2 beta 2 (CK2a2b2), CSNK2A1 (gene 1457) (P68400 whole entry, looked up): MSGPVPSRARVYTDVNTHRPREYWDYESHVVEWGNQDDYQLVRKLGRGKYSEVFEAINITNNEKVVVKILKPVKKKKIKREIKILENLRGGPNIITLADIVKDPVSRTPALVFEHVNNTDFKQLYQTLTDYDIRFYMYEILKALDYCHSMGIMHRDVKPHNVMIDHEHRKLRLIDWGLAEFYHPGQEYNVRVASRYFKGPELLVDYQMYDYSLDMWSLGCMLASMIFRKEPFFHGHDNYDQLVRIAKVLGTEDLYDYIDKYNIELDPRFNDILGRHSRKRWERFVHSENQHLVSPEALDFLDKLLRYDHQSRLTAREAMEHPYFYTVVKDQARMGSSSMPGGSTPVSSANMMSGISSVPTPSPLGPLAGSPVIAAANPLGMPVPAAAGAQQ
smiles,measurement,setting,value
CNC(=S)S,outcome,[1],inactive
same,outcome,"rat CYP3A1, gene 25642",inactive
same,AC50,[2],39.9 µM (active)
same,outcome,Caspase-1 (Homo sapiens),inactive
same,outcome,[3],inactive
same,AC50,[4],9.04 µM (active)
same,outcome,[5],inactive
same,outcome,[6],inactive
same,outcome,[7],inactive
same,outcome,[8],inactive
same,outcome,[9],inactive
same,outcome,[10],inactive
same,outcome,[11],inactive
same,outcome,[12],inactive
Cc1ccc(-c2c(Cl)nc(C#N)n2S(=O)(=O)N(C)C)cc1,AC50,"rat CYP3A1, gene 25642",2.88 µM (active)
same,AC50,[13],1.1 µM (active)
same,outcome,[14],inactive
same,outcome,[6],inactive
same,AC50,[8],23.5 µM (active)
same,AC50,[11],6.49 µM (active)
same,outcome,[12],inactive
COC(=O)N(OC)c1ccccc1COc1ccn(-c2ccc(Cl)cc2)n1,AC50,"rat CYP3A1, gene 25642",1.29 µM (active)
same,AC50,[6],11.6 µM (active)
OC(c1ccc(Cl)cc1)(c1cncnc1)c1ccccc1Cl (stereo not drawn),AC50,"rat CYP2C6, gene 293989",1.39 µM (active)
same,AC50,"rat CYP3A1, gene 25642",2.92 µM (active)
same,AC50,[13],5.57 µM (active)
CCON=C(CC)C1=C(O)CC(c2c(C)cc(C)cc2C)CC1=O (stereo not drawn),AC50,"rat CYP3A1, gene 25642",4.22 µM (active)
same,AC50,[13],3 µM (active)
CS/C(C)=N/OC(=O)N(C)SN(C)C(=O)O/N=C(\C)SC,AC50,"rat CYP2C6, gene 293989",3.63 µM (active)
same,AC50,[13],3.39 µM (active)
same,AC50,[2],4.85 µM (active)
same,outcome,[7],inactive
CCCC1COC(Cn2cncn2)(c2ccc(Cl)cc2Cl)O1 (stereo not drawn),AC50,"rat CYP2C6, gene 293989",2.45 µM (active)
same,AC50,"rat CYP3A1, gene 25642",2.08 µM (active)
same,outcome,[5],inactive
CC1COC(Cn2cncn2)(c2ccc(Oc3ccc(Cl)cc3)cc2Cl)O1 (stereo not drawn),AC50,"rat CYP2C6, gene 293989",1.56 µM (active)
same,AC50,[1],1.43 µM (active)
same,AC50,"rat CYP3A1, gene 25642",0.628 µM (active)
same,AC50,[13],1.35 µM (active)
same,outcome,[14],inactive
CCCCNC(=O)OCC#CI,AC50,"rat CYP3A1, gene 25642",1.46 µM (active) and 4.29 µM (active)
C=CCC1=C(C)C(OC(=O)C2C(C=C(C)C)C2(C)C)CC1=O (stereo not drawn),AC50,[13],6.87 µM (active)
COC(=O)C=C(C)OP(=O)(OC)OC,AC50,[2],6 µM (active)
O=C(O)c1nc(Cl)ccc1Cl,outcome,[2],inactive
COc1nc(NC(C)C)nc(NC(C)C)n1,outcome,[5],inactive
CC(Oc1ccc(Cl)cc1Cl)C(=O)O (stereo not drawn),outcome,Caspase-3 (Homo sapiens),inactive
C#CCOS(=O)OC1CCCCC1Oc1ccc(C(C)(C)C)cc1 (stereo not drawn),outcome,Caspase-3 (Homo sapiens),inactive
CC(C)C1(C)N=C(c2nc3ccccc3cc2C(=O)O)NC1=O (stereo not drawn),outcome,[9],inactive
CC(C)Oc1cc(-n2nc(C(C)(C)C)oc2=O)c(Cl)cc1Cl,outcome,[9],inactive
COc1nc(C)nc(NC(=O)NS(=O)(=O)c2ccccc2Cl)n1,outcome,CDK2 (gene 1017),inactive
CCNc1nc(Cl)nc(NC(C)C)n1,outcome,CDK2 (gene 1017),inactive
N#Cc1cc(Br)c(O)c(Br)c1,outcome,[10],inactive
Fc1ccc(Oc2ccnc3cc(Cl)cc(Cl)c23)cc1,outcome,[10],inactive
